This is an account of results in PubChem BioAssay (NCATS).

The assay in a line: qHTS for identification of novel therapeutic agents for treatment of microphthalmiaassociated transcription factor (MiT) renal cell carcinoma (RCC) (AID 1963991). Conditions: CellTiter-Glo, 48 h; for z-score: stronger effect = lower value. From the text:
PI: Marston Linehan Ph.D.
Urologic Oncology Branch, Center for Cancer Research (CCR)
National Cancer Institute (NCI), National Institute of Health (NIH), Bethesda, Maryland
MiT-Renal Cell Carcinoma (RCC) is characterized by genomic translocations involving microphthalmia-associated transcription factor (MiT) family members TFE3, TFEB, or MITF. MiT-RCC represents a specific subtype of sporadic RCC that is predominantly seen in young patients and can present with heterogeneous histological features making diagnosis challenging. Moreover, the disease biology of this aggressive cancer is poorly understood and there is no accepted standard of care therapy for patients with advanced disease. Tumor-derived cell lines have been established from human TFE3-RCC providing useful models for preclinical studies. TFE3-RCC tumor derived cell lines and their tissues of origin were characterized by IHC and gene expression analyses. An unbiased high-throughput drug screen was performed to identify novel therapeutic agents for treatment of MiT-RCC. Potential therapeutic candidates were validated in in vitro and in vivo preclinical studies. Mechanistic assays were conducted to confirm the on-target effects of drugs. The results of a high-throughput small molecule drug screen utilizing three TFE3-RCC tumor-derived cell lines identified five classes of agents with potential pharmacological efficacy, including inhibitors of phosphoinositide-3-kinase (PI3K) and mechanistic target of rapamycin (mTOR), and several additional agents, including the transcription inhibitor Mithramycin A. Upregulation of the cell surface marker GPNMB, a specific MiT transcriptional target, was confirmed in TFE3-RCC and evaluated as a therapeutic target using the GPNMB-targeted antibody-drug conjugate CDX-011. […] The results of the high-throughput drug screen and validation studies in TFE3-RCC tumor-derived cell lines have provided in vitro and in vivo preclinical data supporting the efficacy of the PI3K/mTOR inhibitor.
SEQUENCE No. (e.g., 1, 2, 3, etc.); […] (e.g., Cells, Incubation, Reagent, etc.); VALUE; DESCRIPTION.
1; Cells; 3 uL; white, solid-bottom Grenier assay plate.
2; Compounds; 23 nL; Kalypsis pin-tool (Wako USA).
3; Incubation; 48 hr; 37 C, 5% CO2, 95% humidity.
4; Reagent; 3 uL; CellTiter-Glo reagent (Promega).
5; Incubation; 15 min; room temperature.
6; Detection; Luminescence; ViewLux plate reader (PerkinElmer).
NOTES (numbers refer to Sequence numbers above)
1. Quantitative high-throughput screening (qHTS) of 1912 pharmacologically defined small molecule compounds was conducted on three TFE3-fusion cell lines bearing three different fusion partners (UOK109, UOK124, UOK145). Briefly, 500 cells in complete growth media were plated into white, solid-bottom, 1536-well tissue culture treated plates (Grenier Cat. 789173-F) using a Multidrop Combi cassette dispenser.
2. Twenty-three nanoliter of 1912 pharmacologically defined small molecule compounds of the NCATS Mechanism Interrogation PlatE (MIPE) version 4.0 were added to each assay plate using a Pintool Dispenser (Wako) equipped with 1536 pin head.
3. Plates were covered with stainless steel gasketed lids and incubated for 48 hours at standard cell culture conditions.
4. Viability was assessed by adding 3uL of CellTiter-Glo detection reagent (Promega).
5. Plates were covered with gasket lids and incubated for 15 minutes at room temperature.
6. Luminescence was measured on a ViewLux plate reader (PerkinElmer). Post-screen data processing used DMSO controls as 100% viability and empty wells as 0% viability and dose response curve fitting was done for all 11 concentrations for each compound.

The mark [1] stands for this setting: TFE3-RCC UOK109 viability, measured here: UOK109 Z-AUC.
The mark [2] stands for this setting: TFE3-RCC viability, measured here: UOK124 Z-AUC.
[3] abbreviates: TFE3-RCC viability, measured here: UOK145 Z-AUC.

Records with an inconclusive call do not appear. The source made the active and inactive calls.
Potency is read from the fitted curve at half-maximal effect.

On to `Oc1cccc(-c2nc(N3CCOCC3)c3oc4ncccc4c3n2)c1`, for which, for the setting “TFE3-RCC UOK109 viability, active = Z-AUC below -0.8 in all three lines”, the Potency is 4.81 µM (active). Moreover, the z-score is -1.31 under setting [1], -1.8 under setting [2] and -2.03 under setting [3].

Regarding `NS(=O)(=O)c1cc2c(cc1Cl)NC=NS2(=O)=O`, the z-score was determined as 0.178 under setting [1], 0.944 under setting [2] and 0.209 under setting [3].

Regarding `CC(C[N+](C)(C)C)OC(N)=O` (stereo not given), the z-score runs as follows: under setting [1], 0.592; under setting [2], 0.666; under setting [3], 0.688.

Regarding `O=C(C=Cc1ccc(/C=C/C(=O)Nc2ccc(C3=NCCN3)cc2)cc1)Nc1ccc(C2=NCCN2)cc1`, the z-score reads like this: under setting [1], 0.251; under setting [2], 0.767; under setting [3], 0.309.

`Nc1cccc(S(=O)(=O)N2CCCN(S(=O)(=O)c3ccc4c(c3)OCCO4)CC2)c1` returned a z-score under setting [1] of 0.453, a z-score under setting [2] of 0.564 and a z-score under setting [3] of 0.252.

`Cc1ccccc1C(C(=O)NC1CCCC1)N(C(=O)Cn1cnc2ccccc21)c1cccc(F)c1` (stereo not given) displayed a z-score under setting [1] of 0.51, a z-score under setting [2] of 0.839 and a z-score under setting [3] of 0.533.

As to `c1ccc([C@H]2CN3CCSC3=N2)cc1`, the z-score was 0.343 under setting [1], 0.703 under setting [2] and 0.523 under setting [3].

As for `O=c1ncn2nc(Sc3ccc(F)cc3F)ccc2c1-c1c(Cl)cccc1Cl`, the z-score runs as follows: under setting [1], 0.124; under setting [2], 1.12; under setting [3], 1.1.

`NCCc1ccc(O)c(O)c1` yielded a z-score under setting [1] of 0.759, a z-score under setting [2] of 0.079 and a z-score under setting [3] of 0.506.

Consider `CCCCNc1cc(C(=O)O)cc(S(N)(=O)=O)c1Oc1ccccc1`, for which the z-score was 0.772 under setting [1], 0.679 under setting [2] and -1.8 under setting [3].

Regarding `O=C(O)COCCN1CCN(C(c2ccccc2)c2ccc(Cl)cc2)CC1` (stereo not given), the z-score stood at 0.871 under setting [1], 0.439 under setting [2] and 0.674 under setting [3].

Regarding `CC[C@@H](C)[C@H](NC(=O)[C@H](CC1CCCCC1)NC(=O)c1ccno1)C(=O)N1CCC2(CCc3ccccc32)CC1`, the z-score is 0.139 under setting [1], 0.261 under setting [2] and -0.242 under setting [3].

For the molecule `COc1ccc(CC2=NN3C([C@@H](CCc4ccccc4)[C@@H](C)O)=NC(C)C3C(=O)N2)cc1OC` (stereo not given in full), the z-score came out at 1.24 under setting [1], 0.967 under setting [2] and 0.717 under setting [3].
